The full ranking holds about 2,700 sequences; the median of “arbitrary fluorescence units” is about 4,100, and the highest 2% start at about 54,000. For the sample, the highest values were picked, then their nearest neighbours and some sequences at random.
The sequences below were run against T1, ETS1 (UniProt P14921) (assay: ETS1 binding intensity (PBM fluorescence) (arbitrary fluorescence units); higher = stronger binding). Settings: ETS1 concentration 10 nM.
T1 sequence: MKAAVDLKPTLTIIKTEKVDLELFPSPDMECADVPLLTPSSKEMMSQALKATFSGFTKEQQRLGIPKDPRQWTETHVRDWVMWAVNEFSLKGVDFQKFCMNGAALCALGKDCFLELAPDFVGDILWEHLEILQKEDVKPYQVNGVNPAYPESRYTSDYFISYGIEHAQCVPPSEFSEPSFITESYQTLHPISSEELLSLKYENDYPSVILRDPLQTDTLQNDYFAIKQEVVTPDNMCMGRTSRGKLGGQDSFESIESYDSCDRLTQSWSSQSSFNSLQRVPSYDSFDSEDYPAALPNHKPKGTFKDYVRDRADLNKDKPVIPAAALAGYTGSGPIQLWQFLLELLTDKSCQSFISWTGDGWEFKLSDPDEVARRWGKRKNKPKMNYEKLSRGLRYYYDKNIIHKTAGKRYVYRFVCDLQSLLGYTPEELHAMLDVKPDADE
Protocol: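 gcPBM on wild-type 36-bp genomic probes with two neighbouring ETS1 sites (4-24 bp apart). Recombinant human ETS1 (10 nM) was detected with anti-ETS1 antibody fluorescence. Values are medians over 3 replicate spots. The probes sit in constant array flanks that are not printed.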

Sequence	ETS1 binding intensity
ATGTAAAGAGGAAGTGACTCATTCTTCCTGGTGGTG	3720
TCCTCTTTCCGTTGTGAGCACCCTGCATCCTGGTGG	3800
ATTTGAAGAGCCAGGAAGGAGGAAATGCAGAGTGCA	287
TGAAGACGGAAACCTGAGAACACCATTTCCTGTGCT	4470
GGGCCTAGGAAATGCCGCACTACAACTTCCGTCGGG	992
AGCATCTGCTGGGGGAAACGGAAGCAGCCCAGATGG	774
ACAACCTTTAAACTTCCGGTTTCCTCTGTGCGAGGT	56700
CGCTGAACTTCCCGAGCTCGGGGTGGGATGTGGCCG	734
TGTAGGAGCTTCCTTGCAGCCTCAGGATGCCGAATT	517
AGAAACGGAAAGAAAGTGACCCCTCCCTTCCTTTCA	175
GCCTCACTTCCTGTGTTCAAGTGACAGGATGTGACA	70700
CGGGGCTCCCGGAAGCCGCCCCTTCCGCCAGCTTGC	4520
GGGCGGGACTTCCGGCAAGGCGCGGAAGCGGCGGTA	46400
CCTGGCCGGAAACTGAGCCGTTCACTTCCGCCACCA	14000
TAGTTGTCCCTTCCTTAAGCACTTCCTGTTTGATCT	11900
CGCCATACCTGGCTTCCGCTTCCGGTGGCTTCTCGT	28200
CAGCACGACTTCCTGGAGCGGGCCGGAAGTGACAAC	21000
TCCACTTCCGGGTCCGGGACACCGCCCGGATCTTGC	64200
CGGCGGCTGCCGGAAAGCCACTTCCGGCCTGCTCCA	25400

Sequence	ETS1 binding intensity
CCTCAGGATGGCATCAGCCTGTGACCACTTCCTGTG	2200
GAGAGGCAGGAAGAGAGCAGAGCCGGAAGCACAAGG	2630
CGCCCCTGGGGCTTCCGCGGCGGAAGCCTAGCGTCC	824
CGGCGTCAGCGGAACGGGCGGCTTCCGGCCGCGGCG	8120
TTCACCCCACCACTTCCTCATCCTGATCTCAGCTCA	2880
TGGGGTTTCCTGGGGTGTTCTGTCTACATCCTGAGA	5150
TTTCTGTCCGTTTCCGACAAACTTCCCGCGCTCTTC	2630
GAGGCGCTTCCTCAGTTGGACTCCACTTCCTCTCCG	4590
TGGTAACAGGCATTTCCGGTTTCCGGCCGGCTCCCT	61800
GAGGTGGGGAGGAAGAGCTGCCGGAAGTAGGCGGTG	5440
ACAGCTTCCGGTTTTGCAAGACAATGCTTCCTTCTC	87800
CAGACTTCCGGGGTCGAGAACTACAACTTCCGACTT	61700
GCGCCACTTCCGGCAGCGAAGTCACTTCCGCGGAGG	57600
TCCTGCCTCAGGATGCCGGGGGAGGAAGAGGAGCGG	258
GGGGCCACTTCCCGGGGCCAGGCAGGAAGCCCGCCC	3870
GGCAAAAACCCACATCCTCTTCCGCTGGCTCCACCT	8480
CCTACAATTCCTGTTTTGGAGACCGCTTCCGGCAGC	3700
TGCGCATTTCCGCTCCTTGCCGGTTTTCCGGACCTC	36000
